Screens deposited in PubChem by National Center for Advancing Translational Sciences (NCATS).
Shown is part of a subset that was picked to be rich in hits.
IL-1B inflam inh = blocks inflammasome-driven IL-1 beta release; THP-1 LPS/ATP IL-1B secretion, AlphaLISA, 16 h; hits give low values; activity change, % at 57.5 µM; 360,000 compounds, 4.7% hits; AID 743279; in the data active = activity change below about -50%; inconclusive = mostly about -30% to -49%
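Secreted IL-1B measured by AlphaLISA bead assay after 16 h compound exposure of THP-1 cells; compounds (final up to 57.5 uM) added 1 h before LPS (250 ng/mL) and ATP (1.25 mM) stimulation; lower signal means less secretion.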
HT1080 IDH1KD tx = HT-1080 IDH1 knockdown cell toxicity (counter line); HT-1080 IDH1 knockdown viability, ATP luminescence, 48 h; Potency, µM (highest dose often 46.1 µM), hits mostly cytotoxic; 360,000 compounds, 2% hits; AID 686971
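In this qHTS, HT-1080 cells depleted of IDH1 are exposed for 48 h at 37 °C to compound titrations. Toxicity is scored from CellTiter-Glo luminescence, with DMSO as full viability and medium alone as none.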
HT1080NT lethal = kills 2HG-producing HT-1080-NT fibrosarcoma cells; Potency, µM (series often up to 46.1 µM), hits mostly cytotoxic; HT-1080-NT fibrosarcoma viability, CellTiter-Glo ATP luminescence, 48 h; 360,000 compounds, 1.6% hits; AID 686970;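 also: NT is the 2HG producing partner of a matched IDH1 knockdown line; nearly all actives have a fitted effect of over 55% in size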
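Viability by CellTiter-Glo luminescence after 48 h compound exposure at 37C of HT-1080-NT cells (750/well, RPMI, 5% FBS). % activity scaled between DMSO wells and medium-only wells, then curve-fitted and categorized by curve class.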
TDP1 cell noCPT = qHTS for Inhibitors of human tyrosyl-DNA phosphodiesterase 1 (TDP1): qHTS in cells in absence of CPT; Potency, µM (highest dose often 46.2 µM), most hits filed as inhibitors; DT40 Tdp1-/- hTDP1 cells, no CPT, ATP luminescence, 48 h; 420,000 compounds, 15% hits; also: nearly all actives have a fitted effect of over 55% in size
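A cellular qHTS used chicken DT40 cells lacking endogenous Tdp1 but carrying stably transfected human TDP1. Compounds were applied without camptothecin, and cell growth kinetics were judged by ATP-dependent luminescence after ≥48 hr.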
TDP1 cell CPT = DT40-hTDP1 cell growth loss with CPT | chicken DT40 Tdp1-/-;hTDP1 cells + 20 nM CPT, ATP luminescence, 48 h | Potency, µM (titrated, usually from 46.2 µM), hits mostly inhibitors | 420,000 compounds, 12% hits | AID 686979; also: nearly all actives have a fitted effect of over 55% in size
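Chicken DT40 Tdp1-/- cells stably complemented with human TDP1 were seeded at 400 cells/well in medium containing 20 nM camptothecin, exposed to pin-transferred compounds, and grown at 37 °C for at least 48 hr. Viability was read as ATP luminescence.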
ALOX12 inh = inhibitors of human 12S-lipoxygenase ALOX12; purified 12hLO, xylenol orange hydroperoxide absorbance; Potency, µM (doses to about 108 µM), hits mostly inhibitors; 580,000 compounds, 1.1% hits
Target sequence (P18054 whole entry, looked up): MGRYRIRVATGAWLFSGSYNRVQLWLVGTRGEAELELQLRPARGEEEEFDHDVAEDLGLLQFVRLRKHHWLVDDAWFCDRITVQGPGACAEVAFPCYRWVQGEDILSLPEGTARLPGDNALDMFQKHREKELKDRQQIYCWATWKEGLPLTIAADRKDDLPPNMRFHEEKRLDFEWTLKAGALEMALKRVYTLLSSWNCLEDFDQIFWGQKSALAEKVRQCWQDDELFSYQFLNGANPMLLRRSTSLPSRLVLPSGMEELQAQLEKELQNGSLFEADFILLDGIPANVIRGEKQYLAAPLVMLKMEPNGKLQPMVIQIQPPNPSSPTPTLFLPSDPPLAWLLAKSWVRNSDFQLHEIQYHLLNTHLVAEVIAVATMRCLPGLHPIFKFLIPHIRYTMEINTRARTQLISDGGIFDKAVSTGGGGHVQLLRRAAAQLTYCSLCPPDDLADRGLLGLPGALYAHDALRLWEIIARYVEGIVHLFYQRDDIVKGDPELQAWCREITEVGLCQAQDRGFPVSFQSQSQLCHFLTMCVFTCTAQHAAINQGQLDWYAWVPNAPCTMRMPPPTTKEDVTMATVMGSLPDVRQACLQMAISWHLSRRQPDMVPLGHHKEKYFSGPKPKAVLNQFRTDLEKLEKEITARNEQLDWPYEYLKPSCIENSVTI
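Purified human 12hLO at 150 nM in 25 mM Hepes, 0.01% Triton X-100, pH 7.0, preincubated 15 min at room temperature with compound. Reaction started with 40 uM arachidonic acid, 30 min at room temperature. Hydroperoxide measured by Fe-xylenol orange, 573/405 nm absorbance ratio.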
Of the large screens only hits and unclear results are named; the others gave an inactive call. Unless noted, calls follow the shape of the dose curve; as a rule, active = well fitted curve in the direction sought with a large enough effect; inconclusive = small, poorly fitted or top-dose-only effect, or another doubt; inactive = no such curve, though single readings can be large; an effect the other way counts as inactive or inconclusive.

CC(=O)Nc1cc(-c2cccnc2)cn2c(-c3ccc(F)cc3)cnc12	TDP1 cell noCPT 23.1µM, TDP1 cell CPT inconclusive
N#C/C(=N\Nc1cccc(C(F)(F)F)c1)C(=O)c1ccsc1	IL-1B inflam inh inconclusive, HT1080 IDH1KD tx inconclusive, HT1080NT lethal 4.6µM, TDP1 cell noCPT 5.8µM, TDP1 cell CPT 5.2µM, ALOX12 inh inconclusive
CCOc1ccc(/C=C/C(=O)NCCc2ccc(OC)c(OC)c2)cc1	TDP1 cell noCPT 23µM, TDP1 cell CPT inconclusive
CCCN1C(=O)C(Cc2nc3ccccc3c(=O)n2C)c2ccccc21 (configuration not stated)	TDP1 cell noCPT inconclusive, TDP1 cell CPT inconclusive
CC(C(=O)NC1CC1)N1CCN(c2oc(-c3ccco3)nc2C#N)CC1 (configuration not stated)	none (no result: IL-1B inflam inh, HT1080 IDH1KD tx, HT1080NT lethal, TDP1 cell noCPT, TDP1 cell CPT)
Cc1ccc(CC(=O)N2CCN(c3ccc([N+](=O)[O-])cc3)CC2)cc1	HT1080 IDH1KD tx inconclusive, TDP1 cell noCPT 7.3µM, TDP1 cell CPT inconclusive (no result: IL-1B inflam inh)
Cc1cccc(NC(=O)CNC(=O)[C@H](CCc2ccccc2)NC(=O)[C@H]2O[C@@H](n3cnc4c(N)ncnc43)[C@H](O)[C@@H]2O)c1C	none (no result: IL-1B inflam inh, HT1080 IDH1KD tx, HT1080NT lethal, TDP1 cell noCPT, TDP1 cell CPT)
Cc1onc(C(=O)Nc2cccnc2Cl)c1[N+](=O)[O-]	TDP1 cell CPT inconclusive
O=C(Nc1ccc(-c2noc(-c3ccccc3F)n2)cc1)c1cccs1	TDP1 cell noCPT inconclusive, TDP1 cell CPT inconclusive
N#CC1=C(N)n2c(s/c(=C\c3cccs3)c2=O)=C(C#N)C1c1cccs1 (configuration not stated)	TDP1 cell noCPT inconclusive, ALOX12 inh inconclusive
CCOC(=O)CCCNC(=O)CSc1nc2ccc(OCC)cc2[nH]1	HT1080 IDH1KD tx inconclusive
c1ccc2c(CN3CCn4c(nnc4-c4ccncc4)C3)cccc2c1	none (no result: IL-1B inflam inh, HT1080 IDH1KD tx, HT1080NT lethal, TDP1 cell noCPT, TDP1 cell CPT)
CC(C)Oc1ccc(Br)cc1/C=N\NC(N)=S	TDP1 cell noCPT 16.4µM, TDP1 cell CPT inconclusive, ALOX12 inh 39.8µM
O=C(NCc1ccc(F)cc1)c1ccccc1-c1ncc(-c2ccccc2)o1	none (no result: IL-1B inflam inh, HT1080 IDH1KD tx, HT1080NT lethal, TDP1 cell noCPT, TDP1 cell CPT)
O=C(Nc1nonc1-c1ccc2c(c1)CCCC2)c1cc(=O)c2cc(Cl)ccc2o1	none (no result: IL-1B inflam inh, HT1080 IDH1KD tx, HT1080NT lethal, TDP1 cell noCPT, TDP1 cell CPT)
CSCCC(NS(=O)(=O)c1cccs1)C(=O)NCc1ccc(C)cc1 (configuration not stated)	TDP1 cell noCPT inconclusive
Cn1c(Oc2ccc(-c3ccc(Br)cc3)cc2)c(C#N)c(=O)n(C)c1=O	ALOX12 inh 13µM (no result: IL-1B inflam inh, HT1080 IDH1KD tx, HT1080NT lethal, TDP1 cell noCPT, TDP1 cell CPT)
O=C1NC(Cc2ccccc2)c2nc3ccc(Cl)cc3c(=O)n2-c2ncccc21 (configuration not stated)	TDP1 cell noCPT 21µM, TDP1 cell CPT inconclusive
CN(CC(O)COc1ccccc1F)C1CCCCC1 (configuration not stated)	none
COc1ccc(CCC(=O)NCC(c2ccco2)N2CCc3ccccc32)cc1 (configuration not stated)	TDP1 cell noCPT 23µM, TDP1 cell CPT 18µM, ALOX12 inh inconclusive
COc1ccc([C@H]2C[C@@H](O)[C@@H](O)[C@@H]2NCc2cn(C)c3ccccc23)cc1	ALOX12 inh 40µM (no result: IL-1B inflam inh, HT1080 IDH1KD tx, HT1080NT lethal, TDP1 cell noCPT, TDP1 cell CPT)
c1ccc(-c2ccc(CNC3CC3)cc2)cc1	IL-1B inflam inh -87, TDP1 cell CPT inconclusive
COc1cc2c(cc1OC)C(c1ccccc1)N(CC(=O)Nc1ccccc1)CC2 (configuration not stated)	none (no result: IL-1B inflam inh, HT1080 IDH1KD tx, HT1080NT lethal, TDP1 cell noCPT, TDP1 cell CPT)
CC(C)C(=O)N1CCCCCCN(C)C(=O)[C@@H]2CCC[C@@H]21	none (no result: IL-1B inflam inh, HT1080 IDH1KD tx, HT1080NT lethal, TDP1 cell noCPT, TDP1 cell CPT)
COc1cccc2c1O/C(=N\O)C(C(=O)Nc1cccc(Br)c1)C2 (configuration not stated)	TDP1 cell noCPT inconclusive
O=C(NCc1ccco1)c1cc(-c2ccc3c(c2)OCO3)on1	HT1080 IDH1KD tx inconclusive, HT1080NT lethal 2.2µM
COc1ccc(NC(=O)CN(C)S(=O)(=O)c2ccc3nc(C)sc3c2)cc1Cl	TDP1 cell noCPT 8.2µM, TDP1 cell CPT 23.1µM (no result: IL-1B inflam inh, HT1080 IDH1KD tx, HT1080NT lethal)
